Source: PubChem BioAssay AID623868 (Vanderbilt High Throughput Screening Facility, 2012)
About 760 (36%) of roughly 2,100 compounds were called active.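 The calls were made as follows: active = thallium-flux fluorescence traces judged by eye to show enhanced or reduced glutamate response, manual score 1 or -1, so both directions (some results past the limit were not filed as active); inactive = the rest, including fluorescent or raised-baseline compounds.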 Only a sample is shown.

assay: thallium influx changes without GIRK channels – cell-based, HEK-293 rmGlu8, no GIRK, thallium flux, counter-screen for GIRK activator project, confirmation (AID 623868); conditions: thallium flux fluorescence, at 10 µM, actives lie on both sides, codes: 1 enhancer, -1 blocker, 0 none, thallium stimulus containing EC20 glutamate;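 also: extra codes mark interference with 3 for fluorescent and 4 for baseline rise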

SMILES	manual score
Cc1cccc(N=C2NC(=O)/C(=C/C=C/c3ccco3)S2)c1C	1 (active)
Fc1ccccc1NC(=S)NN(Cc1ccccc1)c1ccccc1	0 (inactive)
COC(=O)c1ccc(N2C(=O)CC(Sc3n[nH]c(C)n3)C2=O)cc1 (stereo not given)	0 (inactive)
CCC(=O)Oc1oc(-c2ccccc2)nc1C=Nc1ccccc1OC	-1 (active)
CC(C)c1ccc2occ(-c3nn[nH]n3)c(=O)c2c1	0 (inactive)
COc1ccccc1N=Cc1nc(-c2ccccc2)oc1OC(C)=O	-1 (active)
COc1ccc(C(C)N2CC34C=CC(O3)C(C(=O)OCC(C)C)C4C2=O)cc1 (stereo not given)	0 (inactive)
FC(F)(F)c1cnc(NNC(=S)Nc2ccc(Cl)cc2)c(Cl)c1	1 (active)
FC(F)(F)c1cccc(N2CCN(C(=S)NC3CCCCC3)CC2)c1	0 (inactive)
O=C(O)c1ccccc1C(=O)Nc1ccc(-c2csc(-c3ccccc3)n2)cc1	0 (inactive)
COc1ccc2c(-c3ccccc3)cc(SCC(=O)N(C)C3CCS(=O)(=O)C3)nc2c1 (stereo not given)	1 (active)
Cc1ccsc1/C=N/NC(=O)c1sccc1C	1 (active)
Cc1ccccc1Cn1c(-c2cncs2)nc2ccccc21	0 (inactive)
CC(C)Cn1cnc2c(c(-c3ccccc3)c(-c3ccccc3)n2Cc2ccco2)c1=N	0 (inactive)
CN1CCN(S(=O)(=O)c2cccc(S(=O)(=O)c3cccc(S(=O)(=O)N4CCN(C)CC4)c3)c2)CC1	0 (inactive)
CCCCCCn1cnc2c(c1=O)c1nc3ccccc3nc1n2/N=C/c1ccco1	0 (inactive)
NS(=O)(=O)c1ccc(NC(=O)C2COc3ccccc3O2)cc1 (stereo not given)	0 (inactive)
Cc1ccc(N2CC(C(=O)N/N=C/c3sccc3C)CC2=O)cc1 (stereo not given)	0 (inactive)
Cc1ccc(C2CC2C(=O)NNC(=S)Nc2ccc(Cl)cc2)cc1 (stereo not given)	0.5 (inactive)
O=C(NCc1cccs1)c1cccnc1C(=O)O	0 (inactive)
COc1cc(/C=C2/SC(=S)NC2=O)ccc1OS(=O)(=O)c1ccc(C)cc1	1 (active)
CS(=O)(=O)Nc1ccc(C2=NN(C(=O)C3CCCCC3)C(c3cccs3)C2)cc1 (stereo not given)	-1 (active)
O=C(NC(=S)N1CCN(c2ccc([N+](=O)[O-])cc2)CC1)c1ccc(F)cc1	1 (active)
Fc1ccc(NC(=S)NCc2ccccc2Cl)cc1	0 (inactive)
CCN(CC)CCn1c(NC(=O)c2ccc(Cl)cc2)nc2ccccc21	0 (inactive)
CC(/C=N/n1c(-c2ccccc2)n[nH]c1=S)=C\c1ccco1	1 (active)
CCCCN(CCCC)C(=S)N/N=C/c1c(C)[nH]n(-c2ccccc2)c1=O	1 (active)

SMILES	manual score
O=C(C1CCCN(Cc2cccs2)C1)N1CCCCCC1 (stereo not given)	0 (inactive)
S=c1[nH]cnc2scc(-c3ccccc3)c12	1 (active)
O=C(Cn1c(=O)[nH]c2ccsc2c1=O)NC1CCCCCC1	0 (inactive)
CCN(CC)C(=O)CSc1ncnc2sc(-c3ccccc3)cc12	0.5 (inactive)
Cc1ccc(-c2nnn(CC(=O)N3CCCCC3)n2)c(-n2cnnn2)c1	0 (inactive)
CCOc1ccc(-c2nc(-c3cccnc3)no2)cc1OCC	0 (inactive)
Cc1cccc(-n2c(O)c(/C=N/NC(=O)c3ccccc3Cl)c3ccccc3c2=O)n1	3 (inactive)
CCCCn1nnc(NC(=S)NC(=O)c2ccc(-c3cccc(Cl)c3Cl)o2)n1	1 (active)
O=C(C1CCC(Cn2c(=S)[nH]c3ccccc3c2=O)CC1)N1CCN(c2ccccc2)CC1 (stereo not given)	0 (inactive)
N/C(=N\OC(=O)Cc1ccccc1)c1ccc(Br)cc1	0 (inactive)
CCCCN(CCCC)c1nc2ccccc2nc1C(C#N)C(=O)NCCCOC (stereo not given)	3 (inactive)
CN(C)c1nc(OCCNC(=O)COc2ccc(Cl)cc2Cl)nc(N2CCOCC2)n1	0 (inactive)
CCOc1[nH]n(-c2ccc(Cl)cc2)c(=O)c1C=Nc1ccc(Cl)cc1	0 (inactive)
CCCCN(CCCC)C(=S)NC(=O)c1ccccc1Cl	1 (active)
Cc1ccc(NC2=NC(=S)N(CC#N)C23CCCCC3)cc1	1 (active)
Oc1[nH]c2c(Cl)cc(Cl)cc2c1N=NC(=S)NCC1CCCO1 (stereo not given)	1 (active)
O=C(NC(=S)Nc1ccc(Oc2ccc(Cl)cc2)cc1)c1ccccc1	0 (inactive)
O=C(N/N=C/c1ccc2cccc(OCc3ccccc3)c2n1)c1ccc(Br)cc1	1 (active)
CC1=NN(/C(=N\c2nnc(C)s2)Nc2ccccc2)[C@H](c2cccc3ccccc23)S1	1.5 (inactive)
Cc1cc([N+](=O)[O-])ccc1-c1ccc(C2Nc3ccccc3C(=O)N2O)o1 (stereo not given)	1 (active)
CCOC(=O)C1=C(NC(=S)NC(=O)c2ccccc2)c2ccccc2CC1C(C)C (stereo not given)	0 (inactive)
CCc1nc(N2CCOCC2)c(C#N)c2c1CCCC2	0 (inactive)
C/C(CC(O)c1ccc2ccccc2n1)=N/O (stereo not given)	0 (inactive)
CCC(NC(=O)c1ccccc1O)c1ccccc1 (stereo not given)	0 (inactive)
O=C(CSc1ccc(-c2ccco2)nn1)c1ccccc1	0 (inactive)
COCCCN(C(=S)Nc1cccc(Cl)c1)C(C)c1ccncc1 (stereo not given)	0 (inactive)
CCCN1C(=O)/C(=C/c2ccc(C)s2)NC1=S	1 (active)

SMILES	manual score
Clc1ccccc1-c1nnc2sc(CCc3ccccc3)nn12	0 (inactive)
Fc1ccccc1NC(=S)N/N=C/c1ccccc1Br	1 (active)
Cc1ccc(C)c(N2CCN(C(=O)CCCOc3cc(=O)n(C)c4ccccc34)CC2)c1	0 (inactive)
C=C(C)CNC(=S)Nc1nc2c(cc1C(=O)OCC)CCCC2	1 (active)
Fc1ccc(NC(=S)NN=C2CCCCCC2)cc1	1 (active)
CCOC(=O)N1CCN(C(=O)CSc2nc3c(c(=O)n2-c2ccccc2OC)SCC3)CC1	-1 (active)
O=C(CCS(=O)NCc1ccccc1)NCc1ccccc1 (stereo not given)	0 (inactive)
COc1ccc(-c2nnc(Nc3nc4c(OC)cccc4s3)o2)cc1	1 (active)
Cc1ccc(-c2csc3ncnc(N4CCN(C(=O)c5ccccc5)CC4)c23)cc1	0 (inactive)
O=c1c(-c2ccc(Cl)cc2)[n+]([O-])c2ccccc2n1O	1 (active)
COC(=O)[C@H]1CCCN1C(=O)Nc1cccc(Oc2c(F)c(F)c(F)c(F)c2F)c1	0 (inactive)
CCOc1ccc(-c2cc(C)n3nc(C(N)=O)cc3n2)cc1	0 (inactive)
COCc1nnc(NC(=O)C(C)C)s1	0 (inactive)
Cc1ccc2oc(=O)c3cnn(CC(=O)N4CCc5ccccc5C4)c3c2c1	-1 (active)
Cc1ccc(CSc2nc3ccncc3[nH]2)cc1	0 (inactive)
Cc1ccc(C)n1-c1ccc(-c2nnco2)cc1	0 (inactive)
CNC(=S)N/N=C(\C)c1ccc(Cl)s1	1 (active)
O=C(c1ccco1)N1CCN(c2ncnc3scc(-c4cccs4)c23)CC1	0 (inactive)
O=C(CC(=O)c1ccccc1O)c1ccc(F)cc1	1 (active)
C=CCN1CCN(C(c2ccc(Cl)cc2)c2nnnn2CCc2ccc(OC)c(OC)c2)CC1 (stereo not given)	0.5 (inactive)
S=C(NCc1ccco1)Nc1ccc(Cl)c(Cl)c1	0 (inactive)
O=c1c(O)c(-c2cccs2)oc2ccc(Cl)cc12	3 (inactive)
Cc1[nH]n(-c2ccccc2)c(=O)c1N=Nc1nccs1	1 (active)
COc1ccc(C(=O)C2C(c3ccc(-c4ccccc4[N+](=O)[O-])o3)NC(=O)NC2(O)C(F)(F)F)cc1 (stereo not given)	0.5 (inactive)
CCOC(=O)Cn1c(=O)oc2cc(S(=O)(=O)Nc3ccc(N(CC)CC)cc3C)ccc21	0 (inactive)
c1csc(CCNc2ncnc3sc4c(c23)CCC4)c1	-1 (active)
O=C(Nc1cccc(-c2nnc(-c3ccccc3)o2)c1)C1CCCO1 (stereo not given)	0 (inactive)

SMILES	manual score
COc1cc(NC(=O)CS(=O)(=O)c2ccc(C)cc2)cc(OC)c1OC	0 (inactive)
Cc1ccc(C(=O)NNC(=S)NC(=O)c2ccc(Cl)cc2Cl)cc1	1 (active)
O=C1Nc2cc(S(=O)(=O)N3CCCC3)ccc2N2CCCC12 (stereo not given)	0 (inactive)
CN(C)S(=O)(=O)c1cccc(NC(=O)Cc2ccc(Cl)cc2)c1	0 (inactive)
O=C(Nc1ccc(F)cc1)c1cccnc1N1CCOCC1	0 (inactive)
Cc1cc(C)c(NC(=O)/C(=C/c2ccco2)c2ccccc2)c(C)c1	0 (inactive)
Oc1[nH]c2ccccc2c1N=NC(=S)NCCc1ccccc1	1 (active)
CCOC(=O)N1CCC(n2c(=S)[nH]c3ccccc3c2=O)CC1	1 (active)
CCC(=O)Oc1ccc(C/C(=N\O)c2ccc(O)cc2O)o1	-1 (active)
COc1ccc(OCC(=O)NNC(=O)C(=O)Nc2ccc(C)cc2)cc1	1 (active)
O=C(NCCCCNC(=O)c1cccnc1)c1cccnc1	0 (inactive)
O=C(COc1ccc(Cl)cc1Cl)Nc1ccccn1	0 (inactive)
CC(C)CCn1c(S(=O)(=O)O)nc2ccccc21	0 (inactive)
Cn1c2ccccc2c2cc(C(=O)NNS(=O)(=O)c3ccc(F)cc3)sc21	0.5 (inactive)
COc1ccc(S(=O)(=O)NCCC(=O)NC2CCCCCCC2)cc1	0 (inactive)
C=CCOc1cccc(C2/C(=C(/O)c3ccc(C)cc3)C(=O)C(=O)N2CCN2CCOCC2)c1 (stereo not given)	0 (inactive)
CCOC(=O)Cc1csc(NC(=S)NC(=O)C(C)(C)C)n1	1 (active)
O=P(CCCCCCCCCP(=O)(c1ccccc1)c1ccccc1)(c1ccccc1)c1ccccc1	-0.5 (inactive)
CN(C)CCCOc1nc2c(c(=O)n(C)c(=O)n2C)n1C	1.5 (inactive)
CCn1c(SCC(=O)Nc2oc(-c3ccccc3)c(-c3ccccc3)c2C#N)nnc1-c1ccco1	0 (inactive)
COC(=O)c1ccccc1NC(=S)NC(=O)c1ccccc1	1 (active)
CC(C)CC(=O)NC(=S)N(Cc1ccccc1)Cc1ccccc1	1 (active)
COc1ccc(/C=N\NC(=S)SCN2C(=O)C3CCC(C)(C2=O)C3(C)C)cc1 (stereo not given)	1 (active)
O=C(NC(=S)Nc1ccccc1N1CCCC1)c1ccc(-c2cccc([N+](=O)[O-])c2)o1	0.5 (inactive)
